From PubChem BioAssay (NCI) come the findings set out here.

About 83,000 compounds went through this panel and 20% of them were active in at least one assay; those are over-represented in the sample as a whole.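 Plates (96-well) were seeded with cells, treated with compound at one concentration, and incubated for 48 hours before percent growth was determined.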 A number with no mark means an inactive call. Calls of active or inactive are those of the source. Rule for the calls: active = growth percent below 10; inactive = the rest.

Common to all, as to experiment: NCI-60 one-dose screen, 48 h (100 = growth as untreated, 0 = no growth, -100 = all killed)
What all share (conditions): 10 µM unless noted

The test system of assay [1] is NCI-H23 lung.
Assay [2] relates to NCI-H226 lung.
Assay [3] concerns NCI-H322M lung.
Assay [4] deals with HOP-62 NSCLC.
For assay [5], the system named is NCI-H460 lung.
Assay [6] concerns HOP-92 NSCLC.
Assay [7] relates to NCI-H522 lung.
Assay [8] deals with 786-0 renal.
Assay [9] deals with COLO 205 colon.
The test system of assay [10] is DU-145 prostate.
In assay [11] the test system is K-562 leukemia.
The test system of assay [12] is MALME-3M melanoma.
For assay [13], the system named is MDA-MB-231 breast.
Assay [14] deals with RXF 393 renal.
For assay [15], the system named is SF-268 CNS.
The test system of assay [16] is SF-295 CNS.
Assay [17] relates to SF-539 CNS.
The test system of assay [18] is UACC-257 melanoma.
The test system of assay [19] is M14 melanoma.
The test system of assay [20] is A549/ATCC NSCLC.

`COc1ccc(-c2nnc(SCC(=O)Nc3ccc(/C(C)=N\O)cc3)n2-c2ccccc2)cc1OC`: the growth is 68.8% in assay [1]; 81.9% in assay [2]; 75.7% in assay [3]; -26.4% (active) in assay [4]; 102% in [5]; -8.56% (active) in assay [6]. For the same molecule, the growth in [7] is 35.3%; in assay [8], 64.5%; in assay [9], 99.1%; in assay [10] it was 88.3%; in [11], 105%; in [12], 61.8%. Besides, the growth was 47.9% in assay [13]; 32.3% in [14]; 30.6% in assay [15]; 39.1% in assay [16]; 43% in assay [17]; 91.8% in [18]. Also, in [19], the growth was 89.9%.
Consider `COc1cc(/C=C/c2cc(/C=C/c3ccc(O)c(OC)c3)n(C(=O)Nc3ccc(F)cc3)n2)ccc1O`, for which the growth in [1] was 10.7%; in assay [2], 15.9%; in assay [3], 27.3%; in assay [5], 8.35% (active); in [6] it was -3.45% (active); in assay [7], -6.04% (active). In addition, the growth was 12% in assay [20]; -6.9% (active) in [8]; 8.73% (active) in assay [9]; 6.78% (active) in assay [10]; 0.22% (active) in assay [11]; 9.15% (active) in [12]. Further, the growth was 33.6% in assay [13]; -43.8% (active) in assay [14]; 20.1% in assay [15]; -21.6% (active) in assay [16]; 3.68% (active) in assay [17]; 13.7% in [18]. Also, the growth in [19] was 2.69% (active).
As for `CCCC(O)Cn1ncc(C(=O)OCC)c1NC(=O)NCc1cccc(F)c1` (stereo unspecified), the growth in assay [1] is 91.2%; in assay [2] it was 112%; in [3], 93%; in assay [5], 107%; in assay [6], 71.3%; in [7] it was 58.6%. For the same molecule, the growth in assay [20] was 88.4%; in [8], 73.4%; in [9], 111%; in assay [10], 99.4%; in assay [11] it was 68.6%; in [12] it was 97.6%. Also, the growth in assay [13] is 103%; in assay [14], 120%; in [15], 98.4%; in [16], 93.3%; in [17], 94.8%; in assay [18] it was 85.2%.
As to `CN1CCN(Cc2cc(NC(=O)c3cccc(C#Cc4cccc5[nH]nc(N)c45)c3)cc(C(F)(F)F)c2)CC1`, the growth in [1] was 41.3%; in assay [2], 24.6%; in assay [3] it was 35.9%; in assay [5], -20.9% (active); in [6], -28.4% (active); in assay [7] it was 20.9%. The growth was 27.9% in assay [20]; 24.9% in assay [8]; -35.3% (active) in assay [9]; 33.9% in assay [10]; -42.3% (active) in [11]; -54.7% (active) in assay [12]. Moreover, the growth is -31% (active) in [13]; -9.77% (active) in [14]; 40.5% in [15]; 26.3% in assay [16]; -55.6% (active) in assay [17]; 57.8% in assay [18]. The growth in [19] is -53.1% (active).
For `CCOC(=O)C(=Cc1cccc(C#N)c1)C(=O)OCC`, the growth in assay [1] is 68.4%; in assay [2] it was 38.1%; in [3], 91%; in assay [5] it was 95.9%; in assay [6], 63.2%; in assay [7], 16.7%. Also, the growth is 75.5% in [20]; 86.4% in [8]; 47.1% in assay [9]; 48% in assay [10]; 22.7% in assay [11]; 49.9% in assay [12]. The growth is 55.4% in assay [13]; 33.5% in [14]; 64.1% in assay [15]; 95.9% in assay [16]; 62.9% in [17]; 69.6% in assay [18]. Further, in assay [19], the growth is 62.3%.
For the molecule `COc1ncc2cc1NS(=O)(=O)c1cccc(c1)C(=O)NCC1=CC=C(S1)c1ncnc3c1SC2=C3C`, the growth is 10.6% in assay [1]; -30.4% (active) in assay [2]; -65.4% (active) in assay [3]; 2.61% (active) in [5]; -17.5% (active) in [6]; 4.2% (active) in [7]. Besides, the growth in [20] was 1.4% (active); in assay [8], -23.8% (active); in [9], -35.5% (active); in [10], 9.14% (active); in assay [11], 4.66% (active); in assay [12] it was -39.2% (active). The growth in assay [13] is 10.9%; in [14] it was -62.8% (active); in assay [15] it was 0.0661% (active); in [16], -21.6% (active); in assay [17] it was -55.3% (active); in assay [18], -1.33% (active). Moreover, the growth in assay [19] is -43.9% (active).
Take `CC(C)(C)c1cc(C=Nc2cccc(C(F)(F)F)c2)c(O)c(C(C)(C)C)c1`: the growth is 88.5% in [1]; 91.4% in [2]; 95.3% in [3]; 107% in assay [5]; 90.9% in assay [6]; 73.5% in assay [7]. Besides, the growth is 84.1% in assay [20]; 107% in [8]; 119% in [9]; 107% in [10]; 70.2% in assay [11]; 108% in assay [12]. Moreover, the growth in [13] is 98.3%; in [14] it was 94.3%; in assay [15] it was 90.1%; in assay [16], 97.4%; in [17], 101%; in [18] it was 78.7%. Also, the growth in assay [19] is 100%.
Consider `O=C(CSc1nnc2sc(Nc3cccc(Cl)c3)nn12)c1ccc(F)cc1`, for which the growth is 80.3% in assay [1]; 95.9% in assay [2]; 91.5% in assay [3]; 95.8% in assay [5]; 74.5% in assay [6]; 75.6% in assay [7]. Further, the growth in assay [20] is 87.1%; in assay [8] it was 91.4%; in [9] it was 92.6%; in assay [10] it was 104%; in assay [11], 90.6%; in assay [12] it was 116%. Further, the growth in assay [13] is 79.7%; in assay [14], 102%; in [15], 101%; in assay [16] it was 97.2%; in assay [17] it was 102%; in [18], 102%. Besides, the growth in assay [19] was 96%.
